Screens as filed in PubChem BioAssay.
This excerpt belongs to a sample that is enriched for hits.
Pf Dd2 inh: Plasmodium falciparum Dd2 growth inhibition. P. falciparum Dd2 growth, SYBR Green, 72 h. Potency, µM (doses to about 28.9 µM), without a hit: top-dose activity, negative = inhibition, actives largely listed as inhibitors. 4.3% of 120,000 active; active means well fitted inhibition curve with a large enough effect;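 further: plate controls were DMSO vehicle for no effect and reference drug for full effect; nearly all actives have a fitted effect of over 65% in size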
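Readout: SYBR Green fluorescence, 485 nm excitation, 535 nm emission, after ~16 h lysis at 37C. Before that, Dd2-infected red cells (2.5% hematocrit) grew 72 h with compound, 29 uM top final concentration.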
An asterisk follows results filed as active; [ ] = another dose, or the depositor's remark. Potency means the concentration at half of the fitted maximal effect.

Screening COc1ccc2nc(C[C@@H]3C[C@@H](C(C)C)[C@H](CNC(=O)COCC(=O)O)C=C3C)[nH]c2c1 returned Pf Dd2 inh -16.2%[44.1 µM].
`CCOC(=O)c1ccc(N2C(=O)c3[nH]nc(-c4ccc(C)cc4)c3C2c2cccs2)cc1` (stereo not given) gave Pf Dd2 inh 11.2µM*.
For COc1cccc(N2C(=O)NC(=NC3CCCCC3)C23CCCN(CC2CCCCC2)C3)c1 (stereo not given) the results were Pf Dd2 inh 12.6µM*.
`O=C(C1CCOCC1)N1CCC2(COc3ncccc3[S+](=O)([O-])N2)C1` (stereo not given) gave Pf Dd2 inh 12.1%.
For CCNC(=O)N[C@@H]1C=C[C@@H](c2c(C)nn(-c3ccc(C(C)(C)C)cc3)c2C)C1 the results were Pf Dd2 inh -5.2%[44.1 µM].
For CCn1ccc(C(=O)N2CCC3(CC2)NCCc2c3[nH]c3ccccc23)n1 the results were Pf Dd2 inh -27.6%.
`CCc1ccc2c(c1)c(=O)c(S(=O)(=O)c1ccc(F)cc1)cn2CC(=O)Nc1ccccc1OC` gave Pf Dd2 inh -29.4%.
Screening CC1=C[C@@H](CN2CCC[C@H]2CO)[C@H](C(C)C)C[C@H]1Cc1nnc(-c2ccc(N(C)C)cc2)o1 returned Pf Dd2 inh 1.41µM*.
`COc1ccc(CC(=O)N2CCc3nc(-c4ccc(Cl)cc4)nc(-c4ccccc4)c3C2)cc1` gave Pf Dd2 inh inactive.
For NC(=O)C1CCN(c2ncncc2-c2nc(-c3ccccc3)no2)CC1 the results were Pf Dd2 inh -20.5%.
For COc1ccccc1CC(=O)N[C@H]1CN(S(C)(=O)=O)C[C@@H]1C(C)C the results were Pf Dd2 inh -14.9%.
Screening COc1ccc(-c2ccc3nc(-c4ccc(C)c(F)c4)oc3c2)c(OC)c1OC returned Pf Dd2 inh 11.2%.
CCOCc1nc(C2CCCN(C(=O)Nc3ccccc3)C2)no1 (stereo not given) was read as Pf Dd2 inh -24.0%.
`CCOc1ccc(CC(=O)N2CCC(Oc3nccnc3N(C)C)C2)cc1` (stereo not given) gave Pf Dd2 inh 9.8%.
`CC(C)N1CC2CCC(C1)N2Cc1cccc(-c2ccsc2)c1` gave Pf Dd2 inh 11.2µM*.
Screening CCc1ccc(NC(=O)CC2C(=O)N(c3ccc(C)cc3)C(=O)N2CCc2ccncc2)cc1 (stereo not given) returned Pf Dd2 inh 6.31µM*.
For CCc1cccc(C)c1NC(=O)CCS(=O)(=O)c1cc(Br)cc2c1N(C(=O)C1CC1)CC2 the results were Pf Dd2 inh -18.6%.
`COc1cccc(Nc2cc(CN3CCC(C)(NC(C)=O)CC3)cc(OC)c2)c1` gave Pf Dd2 inh inactive.
`COc1ccc(OCC(=O)NCC(c2ccc(Cl)cc2)N2CCCCC2)cc1` (stereo not given) gave Pf Dd2 inh 7.94µM*.
CN1CCCC(CNc2ncc(C(C)(C)C(=O)O)c(N3CCOCC3)n2)C1 (stereo not given) was read as Pf Dd2 inh -8.7%.
Screening O=C1N(Cc2ccccc2)CCOC12CCN(Cc1cc(F)ccc1F)CC2 returned Pf Dd2 inh inactive.
`O=[S+]1([O-])NCC2(CCN(Cc3cccnc3)CC2)Nc2ccccc21` gave Pf Dd2 inh 27.7%.
For CCc1ccc(C(=O)CC2(O)C(=O)N(Cc3ccc(C)cc3)c3ccccc32)cc1 (stereo not given) the results were Pf Dd2 inh -21.9%.
CCN1CCN(CCNC(=O)C2CCN(C(=O)N3CC4CC(C3)[C@H]3CCCC(=O)N3C4)CC2)CC1 (stereo not given in full) was read as Pf Dd2 inh 26.9%.
Screening c1cc(OC2CCCCC2)ncc1-c1noc([C@@H]2CCCN2C2CCOCC2)n1 returned Pf Dd2 inh 11.2µM*.
`CN(C)C[C@@H]1CN(c2ncccn2)C[C@H]1NC(=O)c1ccncc1` gave Pf Dd2 inh inactive.
Screening COc1cccc(N2C(=O)NC(=NC3CCCC3)C23CCN(Cc2cccn2C)C3)c1 (stereo not given) returned Pf Dd2 inh 10µM*.
For C(Cc1noc(C2CNC2)n1)OCC1CC1 the results were Pf Dd2 inh 5.01µM*.
Screening CCOc1ccc(NCc2cccn2-c2nnc(N3CCC(C(=O)NCc4cccc(OC)c4)CC3)s2)cc1 returned Pf Dd2 inh inactive.
For COc1ccc(F)c(-c2nc(CN3CCN4C(=O)CNC(=O)C4C3)c(C)o2)c1 (stereo not given) the results were Pf Dd2 inh 6.2%.
For COc1ccccc1OCC(=O)NCC(c1ccc(Cl)cc1)N1CCOCC1 (stereo not given) the results were Pf Dd2 inh -19.7%.
Screening Cc1ccc(-n2c3c(c(=O)[nH]c2=O)C(NS(=O)(=O)c2ccc(Cl)cc2)(C(F)(F)F)C(=O)N3)cc1 (stereo not given) returned Pf Dd2 inh 8.91µM*.
CC(C)CNC(=O)Cc1cccn1-c1ccc(F)cc1 was read as Pf Dd2 inh inactive.
For O=C(NCCc1cnc[nH]1)C1CC(=O)N(c2n[nH]c3cc(Br)ccc23)C1 (stereo not given) the results were Pf Dd2 inh 7.8%.
O=C(O)c1[nH]ncc1CN1CCC(N2CCC(C(=O)NCC3CCCO3)CC2)CC1 (stereo not given) was read as Pf Dd2 inh 6.6%.
`COc1ccc2nc3n(c2c1)[C@@H](CNC(=O)c1ccccc1)COC3` gave Pf Dd2 inh inactive.
Screening CCOC(=O)C1=C(CN(CC)Cc2ccccc2)NC(=O)NC1c1ccc(Cl)cc1 (stereo not given) returned Pf Dd2 inh inactive.
OCc1cc(CC2(NCc3ccc(CO)o3)COC2)no1 was read as Pf Dd2 inh 18.6%[44.1 µM].
Screening CCn1cc(CN2CCN(C(=O)c3ccoc3)CC2)ccc1=O returned Pf Dd2 inh 11.2%.
For Cc1ccc(NC(=O)CN2C(=O)C(C)(C)c3ccccc32)cc1 the results were Pf Dd2 inh -12.3%.
For COc1ccc(-c2cc(N3CCCC(NC(=O)c4cc(Cl)ccc4OC)C3)n[nH]2)cc1 (stereo not given) the results were Pf Dd2 inh -10.0%.
For COc1cc(OC)cc(-c2onc(C)c2C(=O)NCCCCc2ccccc2)c1 the results were Pf Dd2 inh inactive.
`O=C(c1ccc(Br)o1)N1CCCN(c2cc(-c3ccc(Cl)cc3)[nH]n2)CC1` gave Pf Dd2 inh -14.0%.
`Cc1ccc(C(=O)N2C(C(=O)N3CCOCC3)COC23CCN(C(=O)c2ccc(F)cc2)CC3)cc1` (stereo not given) gave Pf Dd2 inh -12.1%.
Screening CC(C)Cc1cc(C[C@@H]2C[C@H](NC3CCOCC3)C2(C)C)no1 returned Pf Dd2 inh inactive.
`CN(C)c1nc(NC2CC(c3cc(=O)[nH]c(C4CC4)n3)C2)ncc1F` (stereo not given) gave Pf Dd2 inh inactive.
For CCN(CC)C(=O)C1=C(C)Nc2nc3ccccc3n2C1c1cccc(Cl)c1 (stereo not given) the results were Pf Dd2 inh 11.2µM*.
CCOC(=O)c1c(-c2ccc(OC)c(OC)c2)csc1NC(=O)c1ccc(F)cc1 was read as Pf Dd2 inh 6.0%.
`CCOc1ccc(CN2C(=O)c3ccccc3Sc3ccc(C(=O)NCCc4ccccc4)cc32)cc1` gave Pf Dd2 inh -18.4%.
For CC(C)c1ccc(C2=CC(c3cccc(Cl)c3)n3ncnc3N2)cc1 (stereo not given) the results were Pf Dd2 inh 15.9%.
`Cc1c(C(=O)N2CCCCCC2)c(S(=O)(=O)N(Cc2ccccc2)C(C)(C)C)c(C)n1C` gave Pf Dd2 inh 12.6µM*.
`Cc1ccncc1C(=O)N1CCC2(CC1)c1[nH]c3ccccc3c1CCN2C` gave Pf Dd2 inh inactive.
